# Data from PubChem BioAssay (NCATS).
# Several values for one entry are separate records, joined by “and”; a condition that tells them apart may be missing. Equal entries are not always repeated. Results filed as inconclusive are left out. Where a call stands in place of a potency, no number is given. Values without a mark were called inactive. Activity calls are given as the source filed them. The call rests on the fitted dose curve; in most records, active means well fitted curve in the direction sought with a large enough effect; inconclusive means small, poorly fitted or top-dose-only effect, or another doubt; inactive means no such curve, though single readings can be large; an effect the other way counts as inactive or inconclusive.
# What was measured:
# KB-3-1 = experiment: Cytotoxic Profiling of Annotated Libraries Using Quantitative High-Throughput Screening (AID 1296008); conditions: Five cell lines viability, CellTiter-Glo ATP luminescence, 48-72 h; max response: active compounds read low; further: nearly all actives have a fitted effect of over 60% in size
# How it was run: (§1)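 Cytotoxicity was measured as CellTiter-Glo ATP luminescence, read after 10 min at room temperature. Compound treatment of the cells lasted 48 or 72 hr at 37 degrees Celsius in a qHTS format.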
# NIH3T3 = experiment: as above; conditions: Five cell lines viability, CellTiter-Glo ATP luminescence, 48-72 h; max response: active compounds read low
# How it was run: as §1
# HACAT = experiment: qHTS assay to identify novel small-molecules to repurpose for Merkel cell carcinoma treatment (AID 1296009); conditions: MCC and control cell lines, CellTiter-Glo viability, 72 h; at 44.8 µM (top of the series) unless noted; further: nearly all actives have a fitted effect of over 60% in size; further: potency means the concentration at half of the fitted maximal effect
# How it was run: (§2)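 72 hr, 37 degree celsius; NPC 8-pt / MIPE 11-pt dose response; compound pinned in DMSO; CellTiter-Glo, 10 min RT, luminescence; normalized to no-cell and DMSO controls.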
# MCC-13 = experiment: as above; conditions: MCC and control cell lines, CellTiter-Glo viability, 72 h; series mostly up to 46 µM
# How it was run: as §2
# MKL-2 = experiment: as above; conditions: MCC and control cell lines, CellTiter-Glo viability, 72 h; series mostly up to 46 µM
# How it was run: as §2
# C33A = experiment: Primary qHTS to identify gynecologic anti-cancer compounds using libraries of approved drugs and bioactive compounds (AID 1345084); conditions: Gynecologic cancer cell panel viability, ATPlite luminescence, 48 h; series mostly up to 57.5 µM; further: nearly all actives have a fitted effect of over 55% in size; further: potency means the concentration at half of the fitted maximal effect
# How it was run: (§3)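 Cells, 1,000 per well, were allowed to settle for 16 h at 37 C before compound addition. Five concentrations were tested for 48 h, and viability was read by ATPlite luminescence after 15 min at room temperature.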
# CAOV3 = experiment: as above; conditions: Gynecologic cancer cell panel viability, ATPlite luminescence, 48 h; series mostly up to 57.5 µM
# How it was run: as §3
# CASKI = experiment: as above; conditions: Gynecologic cancer cell panel viability, ATPlite luminescence, 48 h; series mostly up to 57.5 µM
# How it was run: as §3
# Es-2 = experiment: as above; conditions: Gynecologic cancer cell panel viability, ATPlite luminescence, 48 h; series mostly up to 57.5 µM
# How it was run: as §3
# HeLa = experiment: as above; conditions: Gynecologic cancer cell panel viability, ATPlite luminescence, 48 h; series mostly up to 57.5 µM
# How it was run: as §3
# Hek293T [1] = experiment: as above; conditions: Gynecologic cancer cell panel viability, ATPlite luminescence, 48 h, control line for the selectivity index; series mostly up to 57.5 µM
# How it was run: as §3
# JEG-3 = experiment: as above; conditions: Gynecologic cancer cell panel viability, ATPlite luminescence, 48 h; series mostly up to 57.5 µM
# How it was run: as §3
# MKL-1 = experiment: qHTS assay to identify novel small-molecules to repurpose for Merkel cell carcinoma treatment (AID 1296009); conditions: MCC and control cell lines, CellTiter-Glo viability, 72 h; series mostly up to 46 µM; further: nearly all actives have a fitted effect of over 60% in size; further: potency means the concentration at half of the fitted maximal effect
# How it was run: as §2
# UISO = experiment: as above; conditions: MCC and control cell lines, CellTiter-Glo viability, 72 h; series mostly up to 46 µM
# How it was run: as §2
# WaGa = experiment: as above; conditions: MCC and control cell lines, CellTiter-Glo viability, 72 h; series mostly up to 46 µM
# How it was run: as §2
# MCC-26 = experiment: as above; conditions: MCC and control cell lines, CellTiter-Glo viability, 72 h; series mostly up to 46 µM
# How it was run: as §2
# OV90 = experiment: Primary qHTS to identify gynecologic anti-cancer compounds using libraries of approved drugs and bioactive compounds (AID 1345084); conditions: Gynecologic cancer cell panel viability, ATPlite luminescence, 48 h; series mostly up to 57.5 µM; further: nearly all actives have a fitted effect of over 55% in size; further: potency means the concentration at half of the fitted maximal effect
# How it was run: as §3
# HEK293T [2] = experiment: qHTS assay to identify novel small-molecules to repurpose for Merkel cell carcinoma treatment (AID 1296009); conditions: MCC and control cell lines, CellTiter-Glo viability, 72 h; at 44.8 µM (top of the series) unless noted; further: nearly all actives have a fitted effect of over 60% in size; further: potency means the concentration at half of the fitted maximal effect
# How it was run: as §2
SMILES,max response (KB-3-1),max response (NIH3T3),outcome (HACAT),outcome (MCC-13),Potency (MKL-2),Potency (C33A),outcome (CAOV3),outcome (CASKI),Potency (Es-2),Potency (HeLa),outcome (Hek293T [1]),outcome (JEG-3),Potency (MKL-1),Potency (UISO),Potency (WaGa),Potency (MCC-26),Potency (OV90),outcome (HEK293T [2])
COc1cccc(C(=O)CCN[C@@H](C)[C@H](O)c2ccccc2)c1,25.7%,-18.8%,inactive,inactive,15 µM (active),inactive,inactive,inactive,inactive,inactive,inactive,inactive,,,,,,
CCN(CCO)CCn1c(Cc2ccccc2)nc2c1c(=O)n(C)c(=O)n2C,-17.3%,-7.24%,inactive,inactive,inactive,inactive,inactive,inactive,inactive,inactive,inactive,inactive,inactive,inactive,inactive,,,
CNCC(=O)c1ccc(O)c(O)c1,-7.67%,-2.19%,inactive,inactive,inactive,inactive,inactive,inactive,inactive,inactive,inactive,inactive,inactive,inactive,inactive,inactive,inactive,
CCC1(c2ccc(N)cc2)CCC(=O)NC1=O (stereo not given),5.24% and 0.522%,1.87% and -15.6%,,inactive,inactive,inactive,inactive,inactive,inactive,inactive,inactive,inactive,inactive,inactive,inactive,inactive,inactive,inactive
COc1cc(OC)c(OC)cc1C=O,-7.6% and -8.54%,2.47% and 4.91%,inactive,inactive,inactive,inactive,inactive,inactive,inactive,inactive,inactive,inactive,inactive,inactive,inactive,inactive,inactive,inactive [at 92 µM]
C[C@]12CCC(=O)C=C1CC[C@@H]1[C@@H]2CC[C@@]2(C)[C@H]1CC[C@]2(C)O,-6.95% and 1.16%,-3.69%,inactive,inactive,,inactive,inactive,inactive,inactive,22.4 µM (active),inactive,inactive,inactive,,,inactive,inactive,
CC(Cc1ccccc1)NCCn1cnc2c1c(=O)n(C)c(=O)n2C (stereo not given),0.853%,-0.181%,inactive [at 92 µM],inactive,inactive,inactive,inactive,inactive,inactive,inactive,inactive,inactive,inactive,inactive,inactive,inactive,inactive,
